Source: PubChem
Only some compounds are listed: those with a hit (about 1.2% of all), similar ones and a draw of the others.
RGS4-Gao reg = modulates binding of RGS4 to human Galphao. 0.33% of 220,000 active. P09471. binding response (% of control), % at 10 µM. Multiplexed bead flow cytometry; actives lie on both sides; in the data active means binding response below about 49% or above about 150%; inactive means in between;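 further: fluorescent Galphao activated with aluminum fluoride binding bead-coupled RGS4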
Target sequence (P09471 whole entry, looked up): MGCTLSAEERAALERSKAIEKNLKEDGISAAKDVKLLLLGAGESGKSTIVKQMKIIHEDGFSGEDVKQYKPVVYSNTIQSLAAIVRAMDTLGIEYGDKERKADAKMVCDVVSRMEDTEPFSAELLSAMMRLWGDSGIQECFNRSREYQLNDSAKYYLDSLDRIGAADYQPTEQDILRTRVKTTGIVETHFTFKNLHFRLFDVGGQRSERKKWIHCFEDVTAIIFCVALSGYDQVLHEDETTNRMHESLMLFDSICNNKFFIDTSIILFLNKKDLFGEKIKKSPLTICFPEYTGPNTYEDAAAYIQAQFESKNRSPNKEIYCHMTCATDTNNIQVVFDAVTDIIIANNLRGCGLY
RGS7-Gao reg = regulators of human RGS7-Galphao interaction | P09471 | Multiplexed bead flow cytometry, RGS7-Galphao binding; actives lie on both sides | binding response (% of control), % at 10 µM | 0.35% of 220,000 active | AID 1439; in the data active means binding response below about 49% or above about 150%; inconclusive means no clear call, values can overlap the other calls; inactive means in between;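 further: fluorescent Galphao held in activated GDP-AlF4 state binding bead-coupled RGS7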
RGS8-Gao reg = modulates binding of RGS8 to human Galphao | P09471 | multiplexed bead flow cytometry; actives lie on both sides | response (percent of control binding), % at 10 µM | 0.34% of 220,000 active | AID 1423; in the data active means response below about 60% or above about 140%; inactive means in between;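 further: Galphao activated as the GDP aluminium fluoride complex binding bead-coupled RGS8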
RGS16-Gao = regulators of human RGS16-Galphao interaction | O15492+P09471 | bead-based flow cytometry RGS16-Galphao binding, fluorescence; actives lie on both sides | binding response (% of control), % at 10 µM | 0.38% of 220,000 active;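 further: Galphao activated by GDP with aluminum fluoride before binding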
Target sequence (O15492 whole entry, looked up): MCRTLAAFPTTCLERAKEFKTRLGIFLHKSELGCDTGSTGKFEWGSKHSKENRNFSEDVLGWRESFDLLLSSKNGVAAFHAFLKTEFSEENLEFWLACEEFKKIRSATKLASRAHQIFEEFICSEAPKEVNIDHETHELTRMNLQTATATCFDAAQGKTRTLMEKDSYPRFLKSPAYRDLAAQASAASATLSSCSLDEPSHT
Target sequence (P09471 whole entry, looked up): as the sequence (P09471 whole entry, looked up) above
GSH bead fluor = compound fluoresces at 488/530 nm on GSH beads | AID 1776 | 0.25% of 190,000 active | GSH beads flow cytometry, compound fluorescence 488/530 nm; stronger effect = higher value | fluorescence (KMESF) at 10 µM; in the data active means fluorescence above about 89;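 further: glutathione beads carrying GST-tagged Bcl family fusion proteins plus one bare bead set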
Avidin bead fluor = compound fluoresces at 488/530 nm on avidin beads; compound fluorescence 488/530 nm, flow cytometry; stronger effect = higher value; fluorescence (KMESF) at 10 µM; 0.38% of 220,000 active; in the data active means fluorescence above about 47
RGS-Gao = modulates binding between human RGS4 and Galphao | multiplexed bead flow cytometry, RGS–Galpha-o binding | shares compounds with RGS16-Gao | 99% of 1,600 active | RGS4–Galpha-o binding response, % at 10 µM;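 further: fluorescently labeled Galpha-o bound to GDP with aluminium fluoride binding biotinylated RGS beads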
Biotin-avidin = counter-screen: compounds disrupting biotin binding to avidin beads; shares compounds with RGS16-Gao; streptavidin beads, fluorescein-biotin binding, flow cytometry; inhibition, % at 10 µM; 1,700 tested, under 10 active;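 active means inhibition above 50%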;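 further: median green fluorescence of gated singlet beads compared with DMSO control wells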
RGS8-Gao confirm = confirmation of regulators of human RGS8-Galphao interaction; bead-based flow cytometry RGS8-Galphao binding, fluorescence; actives lie on both sides; binding response (% of control), % at 10 µM; AID 1836; 3% of 1,700 active; shares compounds with RGS16-Gao; in the data active means binding response below about 72% or above about 130%; inactive means in between;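 further: Galphao activated as GDP AlF4 complex before binding bead RGS8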
RGS7-Gao confirm = RGS7-Galphao interaction regulation, single point confirmation; 7.8% of 1,700 active; response (percent of control binding), % at 10 µM; bead-based flow cytometry RGS7-Galphao binding; actives lie on both sides; shares compounds with RGS16-Gao; in the data active means response below about 75% or above about 130%; inactive means in between;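 further: fluorescent Galphao activated with GDP and aluminum fluoride binding bead-coupled RGS7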
RGS16-Gao conf = confirmation of regulators of human RGS16-Galphao interaction | shares compounds with RGS16-Gao | bead-based flow cytometry, RGS16-Galphao binding; actives lie on both sides | response (% of control binding), % at 10 µM | 4% of 1,700 active | AID 1838; in the data active means response below about 74% or above about 130%; inactive means in between;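 further: Galphao activated as the GDP aluminium fluoride complex binding bead-coupled RGS16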
RGS4-Gao confirm = RGS4-Galphao interaction regulation, single point confirmation; RGS4-Galphao binding, multiplexed bead flow cytometry; actives lie on both sides; 4% of 1,700 active; shares compounds with RGS16-Gao; binding response (% of control), % at 10 µM; in the data active means binding response below about 74% or above about 130%; inactive means in between
RGS19-Gao conf = confirmation of regulators of human RGS19-Galphao interaction; shares compounds with RGS16-Gao; bead-based flow cytometry RGS19-Galphao binding; actives lie on both sides; response (percent of control binding), % at 10 µM; 5% of 1,700 active; AID 1841; in the data active means response below about 50% or above about 160%; inactive means in between
A number is an active result; [ ] = remark or other dose. Unless noted, how the calls were made is not given here.

`COc1ccc(C2(C(=O)NCc3ccccc3Cl)CCOCC2)cc1OC` gave RGS4-Gao reg inactive, RGS7-Gao reg inactive, RGS8-Gao reg inactive, RGS16-Gao inactive, GSH bead fluor inactive and Avidin bead fluor inactive.
Screening CCc1nc2ccccc2c(=O)n1NC(=O)c1c(O)c2ccccc2n(CC)c1=O returned RGS4-Gao reg inactive, RGS7-Gao reg inactive, RGS8-Gao reg inactive, RGS16-Gao inactive, GSH bead fluor inactive and Avidin bead fluor inactive.
For O=C(O)C[C@@H]1C(=O)O[C@@H]2C(COC(=O)c3cc(O)c(O)c(O)c3)O[C@@H](OC(=O)c3cc(O)c(O)c(O)c3)[C@@H](OC(=O)c3cc(O)c(O)c4c3[C@H]1[C@H](O)C(=O)O4)[C@H]2OC(=O)c1cc(O)c(O)c(O)c1 (stereo partly drawn) the results were RGS4-Gao reg 2.5, RGS7-Gao reg inconclusive, RGS8-Gao reg 38.1, RGS16-Gao inactive, Avidin bead fluor inactive, Biotin-avidin inactive, RGS8-Gao confirm 39.0, RGS7-Gao confirm -11.7, RGS16-Gao conf 38.6, RGS4-Gao confirm -0.5 and RGS19-Gao conf 41.7.
O=C(NCC(=O)N(Cc1ccccc1)C(C(=O)NC1CCCC1)c1ccco1)c1ccco1 (stereo not drawn) was read as RGS4-Gao reg inactive, RGS7-Gao reg inactive, RGS8-Gao reg inactive, RGS16-Gao inactive, GSH bead fluor inactive and Avidin bead fluor inactive.
`O=c1oc2ccccc2c(N2CCCCC2)c1[N+](=O)[O-]` gave RGS4-Gao reg inactive, RGS7-Gao reg inactive, RGS8-Gao reg inactive, RGS16-Gao inactive, GSH bead fluor inactive and Avidin bead fluor inactive.
Screening O=C(Cc1n[nH]c(=O)c2ccccc12)OCC(=O)c1ccc2c(c1)OCCO2 returned RGS4-Gao reg inactive, RGS7-Gao reg inactive, RGS8-Gao reg inactive, RGS16-Gao inactive, GSH bead fluor inactive and Avidin bead fluor inactive.
For O=C(CN1CCc2ccccc2C1)Nc1ccc(Br)cc1 the results were RGS4-Gao reg inactive, RGS7-Gao reg inactive, RGS8-Gao reg 145.7[activator], RGS16-Gao inactive, GSH bead fluor inactive, Avidin bead fluor inactive, RGS-Gao 120.5, Biotin-avidin inactive, RGS8-Gao confirm inactive, RGS7-Gao confirm inactive, RGS16-Gao conf inactive, RGS4-Gao confirm inactive and RGS19-Gao conf inactive.
O=C(O)C1CCCCC1C(=O)Nc1cc(Cl)ccc1Cl (stereo not drawn) was read as RGS4-Gao reg inactive, RGS7-Gao reg 49, RGS8-Gao reg 59, RGS16-Gao inactive, GSH bead fluor inactive, Avidin bead fluor inactive, RGS-Gao 87, Biotin-avidin inactive, RGS8-Gao confirm inactive, RGS7-Gao confirm inactive, RGS16-Gao conf inactive, RGS4-Gao confirm inactive and RGS19-Gao conf inactive.
For O=C(O)CCSc1nnc(SCC(=O)NCC(F)(F)F)s1 the results were RGS4-Gao reg inactive, RGS7-Gao reg inactive, RGS8-Gao reg inactive, RGS16-Gao 8.8, GSH bead fluor inactive, Avidin bead fluor inactive, RGS-Gao 93, Biotin-avidin inactive, RGS8-Gao confirm inactive, RGS7-Gao confirm inactive, RGS16-Gao conf inactive, RGS4-Gao confirm inactive and RGS19-Gao conf inactive.
For Cn1c(-n2c(CCCN3C(=O)c4ccccc4C3=O)nc3ccccc3c2=O)nc2ccccc21 the results were RGS4-Gao reg 180[activator], RGS7-Gao reg inactive, RGS8-Gao reg inactive, RGS16-Gao inactive, GSH bead fluor 255, Avidin bead fluor inactive, Biotin-avidin inactive, RGS8-Gao confirm inactive, RGS7-Gao confirm inactive, RGS16-Gao conf inactive, RGS4-Gao confirm inactive and RGS19-Gao conf inactive.
`COC(=O)c1ccccc1COn1c(=O)c[n+]([O-])c2ccccc21` gave RGS4-Gao reg 231[activator], RGS7-Gao reg 158[activator], RGS8-Gao reg inactive, RGS16-Gao inactive, GSH bead fluor inactive, Avidin bead fluor inactive, Biotin-avidin inactive, RGS8-Gao confirm inactive, RGS7-Gao confirm inactive, RGS16-Gao conf inactive, RGS4-Gao confirm inactive and RGS19-Gao conf inactive.
`COc1ccc(C2SCC(=O)N2c2c(C)n(C)n(-c3ccccc3)c2=O)cc1` (stereo not drawn) gave RGS4-Gao reg inactive, RGS7-Gao reg inactive, RGS8-Gao reg inactive, RGS16-Gao inactive, GSH bead fluor inactive and Avidin bead fluor inactive.
CCn1nc(C)c(Br)c1C(=O)Sc1ccccc1Cl was read as RGS4-Gao reg inactive, RGS7-Gao reg inconclusive, RGS8-Gao reg inactive, RGS16-Gao inactive and Avidin bead fluor inactive.
`Cc1cc(N2CCC(C)CC2)nc(-c2ccccc2O)n1` gave RGS4-Gao reg inactive, RGS7-Gao reg inconclusive, RGS8-Gao reg inactive, RGS16-Gao inactive and Avidin bead fluor inactive.
`COC(=O)[C@@H]1CCCN1C(=O)CCc1nnc(C2CCCCC2)o1` gave RGS4-Gao reg inactive, RGS7-Gao reg inactive, RGS8-Gao reg inactive, RGS16-Gao inactive, GSH bead fluor inactive and Avidin bead fluor inactive.
`COc1cc(OC)cc(C(=O)NC2=NCCS2)c1` gave RGS4-Gao reg inactive, RGS7-Gao reg inactive, RGS8-Gao reg inactive, RGS16-Gao inactive, GSH bead fluor inactive and Avidin bead fluor inactive.
Screening Cn1c2c(c(=O)n(C)c1=O)CN(Cc1ccc3c(c1)OCO3)CN2 returned RGS4-Gao reg inactive, RGS7-Gao reg inactive, RGS8-Gao reg inactive, RGS16-Gao 222[activator], GSH bead fluor inactive, Avidin bead fluor inactive, RGS-Gao 104, Biotin-avidin inactive, RGS8-Gao confirm inactive, RGS7-Gao confirm inactive, RGS16-Gao conf inactive, RGS4-Gao confirm inactive and RGS19-Gao conf inactive.
Screening O=C(NCCc1ccncc1)Nc1ccccc1Cl returned RGS4-Gao reg inactive, RGS7-Gao reg 194[activator], RGS8-Gao reg inactive, RGS16-Gao inactive, GSH bead fluor inactive, Avidin bead fluor 126, RGS-Gao 88, Biotin-avidin inactive, RGS8-Gao confirm inactive, RGS7-Gao confirm inactive, RGS16-Gao conf inactive, RGS4-Gao confirm inactive and RGS19-Gao conf inactive.
Screening Cc1nn(-c2ccccc2)c(C)c1/C=N/NC(=O)CSc1nnc(SCc2ccc(Cl)cc2)s1 returned RGS4-Gao reg inactive, RGS7-Gao reg 156.9[activator], RGS8-Gao reg inactive, RGS16-Gao inactive, GSH bead fluor inactive, Avidin bead fluor 68, RGS-Gao 108.1, Biotin-avidin inactive, RGS8-Gao confirm inactive, RGS7-Gao confirm inactive, RGS16-Gao conf inactive, RGS4-Gao confirm inactive and RGS19-Gao conf inactive.
